Reference: PubChem BioAssay AID743331 (Broad Institute, 2014)
Values without a mark were called inactive.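 How the source made its calls: active means falling cell viability signal whose fitted half-effect concentration is at most twice the highest valid tested dose; inconclusive means flat curve with 30 to 70 percent loss, or poor fit; inactive means the rest.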

experiment: HepG2 cell cytotoxicity, dose response, cytotoxicity control, plate reader, dry powder, set 8 (AID 743331); conditions: HepG2 viability, CellTiter-Glo ATP luminescence, 72 h; series mostly up to 15 µM; activity change, negative = cytotoxicity: at the top concentration

SMILES	activity change, negative = cytotoxicity [%]
COc1cccc2sc(NC(=O)c3cc(S(=O)(=O)N(C)C)ccc3N3CCCC3)nc12	7.99
CN(C)S(=O)(=O)c1ccc(N2CCCC2)c(C(=O)Nc2nccs2)c1	-1.58
CN(C)S(=O)(=O)c1ccc(N2CCCC2)c(C(=O)Nc2ccccc2)c1	2.08
Cc1cnc(NC(=O)c2cc(S(=O)(=O)N(C)C)ccc2N(C)C)s1	1.98
Cc1cnc(NC(=O)c2cc(S(=O)(=O)N(C)C)ccc2C2CCCC2)s1	1.69
CCN(CC)c1ccc(S(=O)(=O)N(C)C)cc1C(=O)Nc1ncc(C)s1	-2.29
Cc1cnc(NC(=O)c2cc(S(=O)(=O)N3CCCCC3)ccc2N2CCCC2)s1	1.41
Cc1cnc(NC(=O)c2cc(S(=O)(=O)N(C)C)ccc2N2CCCC2)s1	-14.3
COc1ccc2nc(NC(=O)c3cc(S(=O)(=O)N(C)C)ccc3N3CCCC3)sc2c1	-6.47
Cc1csc(NC(=O)c2cc(S(=O)(=O)N(C)C)ccc2N2CCCC2)n1	-5.77
Cc1cnc(NC(=O)c2cc(S(=O)(=O)N3CCOCC3)ccc2N2CCCC2)s1	-0.67
CN(C)CCCN(Cc1cc2ccccc2[nH]c1=O)C(=O)Nc1ccccc1	-8.85
CN(C)S(=O)(=O)c1ccc(N2CCCC2)c(C(=O)Nc2nc3ccccc3s2)c1	-6.07
Cc1cnc(NC(=O)c2cc(S(=O)(=O)N3CCCC3)ccc2N2CCCC2)s1	2.46
Cc1cnc(NC(=O)c2cc(S(=O)(=O)N(C)C)ccc2N2CCC2)s1	-4.57
Cc1ccc(NC(=O)c2cc(S(=O)(=O)N(C)C)ccc2N2CCCC2)cc1	-1.89
COc1ccc2sc(NC(=O)c3cc(S(=O)(=O)N(C)C)ccc3N3CCCC3)nc2c1	36.4
CN(C)CCCN(Cc1cc2ccccc2[nH]c1=O)C(=O)NCc1ccccc1	-1.32
CN(C)S(=O)(=O)c1ccc(N2CCCC2)c(C(=O)Nc2cccc(F)c2)c1	-9.24
